Assay [1] in a line: qHTS drug screen for cell cycle checkpoint inhibitors in PARPi-resistant BRCA-mutant ovarian cancer cell lines. (AID 1963452; calls by dose curve). The settings on record: PEO1/OlaR viability, CellTiter-Glo luminescence, 96 h, stronger effect = lower value. In short, it runs like this: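 PEO1, PEO4 and PEO1/OlaR ovarian cancer cells, 600 per well, exposed 96 h at 37C to a dilution series. Viability read by CellTiter-Glo luminescence, normalized to DMSO and empty wells; activity summarized as Z-AUC.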
On the technique in general: qHTS replaces the single test concentration by a dilution series.

Assay [2] in a line: qHTS profiling for inhibitors of Plasmodium falciparum proliferation (AID 504749).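 For activity, negative = inhibition: 0% = DMSO vehicle and full inhibition = artemisinin control.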 Note: nearly all actives have a fitted effect of over 60% in size. Note: potency is the fitted concentration of half-maximal effect. Conditions: P. falciparum in erythrocytes, SYBR Green DNA, 72 h, at 28.7 µM (top of the series). The procedure, abridged:
(§1)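 Parasite proliferation within erythrocytes, 72 h exposure. Endpoint: SYBR Green I fluorescence after overnight lysis at room temperature. Controls: 0.29 uM artemisinin, DMSO.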

For the next assay, the system named is 3D7. The description is as above. Conditions: P. falciparum in erythrocytes, SYBR Green DNA, 72 h; series mostly up to 28.7 µM. In short, it runs like this: as §1
The next assay deals with 7G8. The assay is described as above. The settings on record: P. falciparum in erythrocytes, SYBR Green DNA, 72 h; series mostly up to 28.7 µM. The procedure, abridged:
as §1

For a further assay, the system named is AA1029. The assay is described as above. The settings on record: P. falciparum in erythrocytes, SYBR Green DNA, 72 h; series mostly up to 28.7 µM. In short, it runs like this: as §1
Another assay concerns AS120. Described as above. The settings on record: P. falciparum in erythrocytes, SYBR Green DNA, 72 h; series mostly up to 28.7 µM. In short, it runs like this: as §1
For the next assay, the system named is ATS189. The assay is described as above. The settings on record: P. falciparum in erythrocytes, SYBR Green DNA, 72 h; series mostly up to 28.7 µM. In short, it runs like this: as §1
In the next assay the test system is ATS95. The assay is described as above. The settings on record: P. falciparum in erythrocytes, SYBR Green DNA, 72 h; series mostly up to 28.7 µM. In short, it runs like this: as §1
Another assay deals with C2A. The description is as above. Conditions: P. falciparum in erythrocytes, SYBR Green DNA, 72 h; series mostly up to 28.7 µM. The procedure, abridged:
as §1

Another assay concerns CP185. Described as above. The settings on record: P. falciparum in erythrocytes, SYBR Green DNA, 72 h; series mostly up to 28.7 µM. The procedure, abridged:
as §1

A further assay has as its system CP191. The description is as above. The settings on record: P. falciparum in erythrocytes, SYBR Green DNA, 72 h; series mostly up to 28.7 µM. The procedure, abridged:
as §1

The test system of another assay is CP192. Described as above. Conditions: P. falciparum in erythrocytes, SYBR Green DNA, 72 h; series mostly up to 28.7 µM. In short, it runs like this:
as §1

The next assay relates to CP194. The description is as above. Conditions: P. falciparum in erythrocytes, SYBR Green DNA, 72 h; series mostly up to 28.7 µM. In short, it runs like this:
as §1

The next assay relates to CP201. Described as above. The settings on record: P. falciparum in erythrocytes, SYBR Green DNA, 72 h; series mostly up to 28.7 µM. In short, it runs like this: as §1
The subject of another assay is CP211. Described as above. The settings on record: P. falciparum in erythrocytes, SYBR Green DNA, 72 h; series mostly up to 28.7 µM. The procedure, abridged:
as §1

Another assay deals with CP217. The description is as above. The settings on record: P. falciparum in erythrocytes, SYBR Green DNA, 72 h; series mostly up to 28.7 µM. In short, it runs like this:
as §1

A further assay deals with CP237. The assay is described as above. The settings on record: P. falciparum in erythrocytes, SYBR Green DNA, 72 h; series mostly up to 28.7 µM. The procedure, abridged:
as §1

Assay [3] is described as follows: qHTS for identification of novel therapeutic agents for treatment of microphthalmiaassociated transcription factor (MiT) renal cell carcinoma (RCC) (AID 1963991; calls by dose curve; note: potency is the fitted concentration of half-maximal effect). The settings on record: CellTiter-Glo, 48 h; for z-score: stronger effect = lower value. In short, it runs like this:
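Three TFE3-fusion RCC cell lines (UOK109, UOK124, UOK145), 500 cells/well, were exposed to the 1912-compound MIPE 4.0 library for 48 hours at 37 C. Viability was read by CellTiter-Glo luminescence, normalised to DMSO (100%) and empty wells (0%), with 11-concentration curve fits.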

In the next assay the test system is CP215. The experiment in a line: qHTS profiling for inhibitors of Plasmodium falciparum proliferation (AID 504749).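 For activity, negative = inhibition: 0% = DMSO vehicle and full inhibition = artemisinin control.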 Note: nearly all actives have a fitted effect of over 60% in size. Note: potency is the fitted concentration of half-maximal effect. Conditions: P. falciparum in erythrocytes, SYBR Green DNA, 72 h; series mostly up to 28.7 µM. The procedure, abridged: as §1
Where [4] appears, read: measured here: PEO1 parental Z-AUC.
Setting [5] is: TFE3-RCC UOK109 viability, measured here: UOK109 Z-AUC.
Where [6] appears, read: TFE3-RCC viability, measured here: UOK124 Z-AUC.
Where [7] appears, read: TFE3-RCC viability, measured here: UOK145 Z-AUC.

Results filed as inconclusive are left out. Active and inactive are the calls of the source. Unless noted, calls come from the whole dose curve; as a rule, active = well fitted inhibition curve with a large enough effect; inconclusive = small, poorly fitted or top-dose-only effect; inactive = flat fitted curve, though single readings scatter.

As for `CNC[C@H](O)c1cccc(O)c1`, the Z-AUC in [1] was 0.649 (inactive); in assay [1] (setting [4]), 0.723; in assay [1] (measured here: PEO4 Z-AUC), 0.496. For the same compound, the activity, negative = inhibition was 6.65% (inactive) in [2] (parasite line A) and -11% (inactive) in [2] (parasite line B). Besides, the Potency entry with 3D7, in the assay with 7G8, with AA1029, in the assay with AS120, in the assay with ATS189 and with ATS95 was “inactive” in each case. Besides, the Potency result with C2A, in the assay on CP185, with CP191, in the assay on CP192, in the assay with CP194 and with CP211 was “inactive” each time. Moreover, the Potency entry in the assay with CP217 and in the assay with CP237 was “inactive” each time. The compound was called inactive in the assay on CP201.

Consider `C#Cc1cccc(Nc2ncnc3cc(OCCOC)c(OCCOC)cc23)c1`, for which the Z-AUC is -0.425 (inactive) in assay [1], -1.02 in assay [1] (setting [4]) and -0.978 in assay [1] (measured here: PEO4 Z-AUC). Further, the Potency in assay [3] (TFE3-RCC UOK109 viability, active = Z-AUC below -0.8 in all three lines) was 0.0526 µM (active); in the assay with 3D7, 8.91 µM (active); with 7G8 it was 11.2 µM (active); in the assay on AA1029 it was 8.91 µM (active); in the assay with AS120 it was 11.2 µM (active); in the assay with CP237, 12.6 µM (active). Besides, the z-score in assay [3] (setting [5]) is -2.56; in assay [3] (setting [6]) it was -1.06; in [3] (setting [7]), -1.55. The Potency result with CP185 and with CP192 was “inactive” throughout.

Turning to `O=NN(CCCl)C(=O)NCCCl`, the results for the Z-AUC in assay [1], in assay [1] (setting [4]) and in assay [1] (measured here: PEO4 Z-AUC) were 0.732 (inactive), 0.83 and 0.781, respectively. In addition, the z-score in [3] (setting [5]) is -0.0741; in [3] (setting [6]), 1.48; in assay [3] (setting [7]), -0.0256. Besides, the results for the activity, negative = inhibition in assay [2] (parasite line A) and in [2] (parasite line B) were -1.48% (inactive) and 4.82% (inactive), respectively. Also, the Potency result in the assay with 3D7, in the assay on 7G8, with AA1029, in the assay on AS120, with ATS189 and in the assay with ATS95 was “inactive” in each case. Besides, the Potency entry in the assay with C2A, in the assay with CP185, in the assay with CP191, with CP192, in the assay with CP194 and in the assay with CP211 was “inactive” in each case. The Potency result with CP215, in the assay with CP217 and in the assay on CP237 was “inactive” in each case. Besides, in the assay on CP201, the compound was called inactive.

For `NC(N)=NC(=O)c1nc(Cl)c(N)nc1N`, the Potency in the assay on 7G8 was 2 µM (active); with CP191 it was 8.91 µM (active); with CP237, 8.91 µM (active). Also, the Potency result with CP185, in the assay on CP192, in the assay on CP194 and with CP211 was “inactive” in each case. Moreover, the outcome in the assay on CP201 was inactive.

Consider `Cc1ccccc1C(OCCN(C)C)c1ccccc1` (stereo unspecified), for which the activity, negative = inhibition in [2] (parasite line A) was -3.11% (inactive); in assay [2] (parasite line B) it was 5.42% (inactive). The Potency entry with 3D7, in the assay on CP191 and in the assay with CP192 was “inactive” in each case. Besides, the Potency with ATS95 was 8.91 µM (active).

Regarding `COc1ccc2nc(S(=O)Cc3ncc(C)c(OC)c3C)[nH]c2c1` (stereo unspecified), the Z-AUC in assay [1] was 1.57 (inactive); in assay [1] (setting [4]), 0.925; in assay [1] (measured here: PEO4 Z-AUC), 1.02. Moreover, the activity, negative = inhibition in assay [2] (parasite line A) was -18.6% (inactive); in assay [2] (parasite line B), -6.81% (inactive). For the same compound, the Potency result in the assay with 3D7, in the assay on AA1029, in the assay on AS120, in the assay on ATS189, in the assay with ATS95 and in the assay with C2A was “inactive” in each case. The Potency entry with CP185, with CP192, in the assay on CP194, with CP211, in the assay with CP215 and with CP217 was “inactive” throughout. In the assay on CP237, the Potency result is “inactive”. In the assay with 7G8, the Potency is 10 µM (active). The outcome with CP201 was inactive.

Regarding `CCOc1ccc(Cc2cc([C@@H]3O[C@H](CO)[C@@H](O)[C@H](O)[C@@H]3O)ccc2Cl)cc1`, the figures for the z-score in [3] (setting [5]), in assay [3] (setting [6]) and in assay [3] (setting [7]) were 0.362, 0.747 and 0.623, respectively.

For the compound `Clc1ccc(Nc2nnc(Cc3ccncc3)c3ccccc23)cc1`, the Z-AUC in [1] is 0.341 (inactive); in assay [1] (setting [4]), 0.338; in assay [1] (measured here: PEO4 Z-AUC), 0.325. In addition, the activity, negative = inhibition is -16.8% (inactive) in [2] (parasite line A) and -13.7% (inactive) in [2] (parasite line B). In addition, the Potency entry in the assay with 3D7, with ATS189, with ATS95, in the assay with C2A, in the assay on CP185 and with CP192 was “inactive” throughout. In addition, the Potency entry in the assay on CP194, in the assay on CP211 and in the assay with CP215 was “inactive” in each case. Besides, the Potency with 7G8 was 10 µM (active). Also, the compound was called inactive in the assay on CP201.
